Source: PubChem (several laboratories)
This is a sample that favours compounds with a hit; in the whole collection about 1.5% have one here.
HDAC3 inh: human HDAC3 inhibition | O15379 | recombinant HDAC3, fluorogenic peptide/trypsin coupled, fluorescence | inhibition, % at 8.3 µM | actives 0.15% (n = 320,000); in the data active means inhibition above about 26%, passing the limit was not always enough
PolyA inhibitor: yeast polyadenylation inhibition | S. cerevisiae SKY197-pL101 polyadenylation reporter, beta-gal luminescence; efflux-impaired pdr1/pdr3 knockout yeast; score 100 = 6 SD above DMSO | activity score, % at 12 µM | actives 0.02% (n = 300,000) | AID 1875;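 active means lowest replicate activity score at least 50, where 100 means six control SD above control mean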;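 further: yeast exposed to compound for 9 h at 30 °C; higher score means more reporter readthrough which indicates perturbed polyadenylation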
NLRP3 yeast inh: inhibitors of NALP3 inflammasome in yeast; AID 2825; actives 0.39% (n = 330,000); inhibition, % at 10 µM; Yeast reconstituted NLRP3/ASC/caspase-1, beta-gal luminescence, 24 h;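 active means inhibition of 50% or more; inactive means inhibition below 50%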;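 further: plate controls were induced DMSO wells for no effect and uninduced yeast grown without galactose for full effect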
NALP1 yeast inh: blocks the NALP1 inflammasome reconstituted in yeast. S. cerevisiae NALP1/ASC/caspase-1 growth, X-gal OD620, 72 h. actives 0.61% (n = 280,000). inhibition, % at 10 µM. AID 2071; in the data active means inhibition mostly above about 24%, no sharp cut-off; inactive means mostly below about 32%
GASC-1 inh: inhibitors of human GASC-1 (JMJD2C) demethylase; Q9H3R0; GST-JMJD2C(1-420) H3K9me3 demethylation, DELFIA europium; inhibition, % at 2.35 µM; actives 0.069% (n = 330,000); AID 2099;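 active means more than half of a compound's replicate wells show inhibition beyond 50%, single wells judged on their own value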;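 further: signal counts dimethyl H3K9 product captured on neutravidin plate; 0% = median of DMSO wells and 100% = 0.3 times that DMSO median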
Target sequence (Q9H3R0 1-420 limits assumed): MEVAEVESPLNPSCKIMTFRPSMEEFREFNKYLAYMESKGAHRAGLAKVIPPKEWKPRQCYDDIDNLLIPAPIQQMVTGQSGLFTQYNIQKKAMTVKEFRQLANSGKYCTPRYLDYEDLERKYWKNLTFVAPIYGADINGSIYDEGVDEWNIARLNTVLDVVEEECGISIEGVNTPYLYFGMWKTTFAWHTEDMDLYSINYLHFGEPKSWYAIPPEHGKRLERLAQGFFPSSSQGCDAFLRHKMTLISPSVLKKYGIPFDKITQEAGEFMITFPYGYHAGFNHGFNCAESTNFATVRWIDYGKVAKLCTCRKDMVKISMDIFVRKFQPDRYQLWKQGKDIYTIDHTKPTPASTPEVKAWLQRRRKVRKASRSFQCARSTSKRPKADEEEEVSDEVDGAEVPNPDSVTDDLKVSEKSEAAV
Efflux pump mplx: antifungal efflux pump inhibition, Nile Red retention; inhibition, % at 10 µM; S. cerevisiae Candida pump triplex; actives 0.44% (n = 330,000); AID 485275;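 active means plate passing quality check with inhibition over a set limit, or well fluorescence over plate mean plus 4 SD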;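 further: Nile Red retained in pooled yeast measured as flow cytometry median fluorescence; 0% = buffer negative control and 100% = Enniatin B positive control; higher means more Nile Red kept so more efflux inhibition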
The depositor's hits bear a star; u = inconclusive; x = not tested or not shown.

SMILES | HDAC3 inh | PolyA inhibitor | NLRP3 yeast inh | NALP1 yeast inh | GASC-1 inh | Efflux pump mplx
Cc1sc2nc(CN3CCOCC3)nc(NS(=O)(=O)c3cc(Cl)ccc3Cl)c2c1C | 0 | x | 37 | x | 56* | 0
Cc1ccc(C)c(NC(=O)NNS(=O)(=O)c2ccc(C)c(C)c2)c1 | 1 | 12 | 0 | -5 | -17 | 0
Clc1ccc(-c2nc(-c3ccccn3)no2)cc1Cl | -4 | -26 | 18 | 32* | 1 | 0
O/N=C/c1ccc(OCc2ccccc2)c(Br)c1 | -1 | -40 | x | 16 | 8 | 0
O=C(NC(=S)Nc1cccnc1)c1cc2ccccc2o1 | -4 | -3 | 37 | 47* | 1 | 0
COC(=O)c1ccccc1NC(=O)CSc1n[nH]c(-c2cccnc2)n1 | 5 | 1 | 11 | 33* | -10 | 0
COc1ccc(OC)c(C2CC(=O)N3CN(c4ccccc4)CSC3=C2C#N)c1 (centres undefined) | 54* | 2 | 9 | -1 | 28 | 0
NS(=O)(=O)c1ccc(CCNC(=O)c2cc(-c3ccc(Br)cc3)nc3ccccc23)cc1 | -4 | 4 | 5 | 3 | -4 | 0
CCOC(=O)C(=CNc1cc(C)nn1-c1ccc(Cl)cc1)C(=O)OCC | -4 | -13 | 9 | 19 | 22 | 0
CCN=c1sc(C(=O)NCCc2ccccc2)cc(=O)n1CC | u | -9 | 23 | 16* | 10 | 0
CCCCCC(=O)Nc1nnn(CCC)n1 | -1 | -7 | -7 | 43* | 77 | -1
O=C(Nc1cccc(Cl)c1)c1cc(S(=O)(=O)N2CCOCC2)cs1 | 4 | 15 | 5 | -3 | 10 | 4
O=C(NC1CCCCC1)N1CCN(C(c2ccccc2)c2ccccc2)CC1 | -15 | 0 | 15 | 41* | -2 | 0
O=c1[nH]c2cccnc2n1Cc1ccccc1 | -9 | 15 | 7 | 41* | -6 | 0
CCNC(=S)N1CCc2cc(OC)c(OC)cc2C1COc1ccc(F)cc1 (centres undefined) | 4 | -1 | 6 | -9 | -8 | 1
O=C(NC1CCN(Cc2ccccc2)CC1)c1ccccc1Cl | 2 | 13 | 17 | 19 | 8 | 0
CCOC(=O)CSC(=S)NC(=O)c1ccc(OC)cc1 | 79* | -25 | 9 | 9 | 11 | 0
O=S(=O)(c1ccc(Cl)cc1)N1CCCCCC1 | 7 | 5 | 5 | 0 | -15 | 0
CC(C)[n+]1ccn(C2=C([O-])c3ccccc3C(=O)/C2=N\S(=O)(=O)c2ccccc2)c1 | 5 | 16 | 12 | 36* | -53 | 0
COc1ccc(NC(=O)CSc2nnnn2C)cc1S(=O)(=O)N1CCCCC1 | x | x | 17 | x | x | 0
CCN(CC(=O)Nc1ccccc1OC)C(=O)c1ccc(NS(=O)(=O)c2ccc(C(C)=O)cc2)cc1 | 1 | 8 | 16 | 44* | 4 | 0
CCc1c(C)nc2ncnn2c1Nc1ccc(C#N)c(Cl)c1 | 3 | -4 | 2 | 30* | 0 | 0
CC1(C)CC(=O)C2=C(C1)OC(N)=C([N+](=O)[O-])C2c1cccs1 (centres undefined) | 4 | 11 | 15 | 47 | 2 | 0
O=C(c1nnsc1S(=O)c1ccc(Cl)cc1)N1CCOCC1 (centres undefined) | x | 4 | 14 | 67* | 6 | x
CCOc1cc(C(=O)OC(C(=O)NC(=O)NC)c2ccccc2)ccc1OCC(=O)N1CCOCC1 (centres undefined) | 27* | x | -11 | x | -4 | 0
SMILES | HDAC3 inh | PolyA inhibitor | NLRP3 yeast inh | NALP1 yeast inh | GASC-1 inh | Efflux pump mplx
CCOc1ccc(N2C(=O)C3C(C2=O)C3(c2ccccc2)c2ccccc2)cc1 (centres undefined) | 14 | -5 | 8 | 29 | 9 | 1
CC(C)=CCOc1c2ccoc2c(OCC=C(C)C)c2oc(=O)ccc12 | x | x | 20 | x | x | 0
CCOC(=O)CSc1n[nH]c(NC(=O)c2ccc(F)cc2)n1 | 50* | -10 | 18 | 5 | -27 | 0
CCOc1cc(/C=C2\N=C(C)OC2=O)cc(Cl)c1OCC(=O)OC | 48* | 14 | 1 | x | 2 | 0
Cc1nn(Cc2ccccc2)c2c1C(c1cccnc1)C(C#N)=C(N)O2 (centres undefined) | -6 | 2 | -3 | 41* | -1 | 0
COCCNC(=S)N1CCc2cc(OC)c(OC)cc2C1c1cccs1 (centres undefined) | 7 | 4 | -6 | 24* | 2 | 0
COC(=O)c1ccccc1NC(=O)Nc1cccc(C)n1 | -1 | -10 | -1 | 0 | -4 | 0
O=C(O)c1ccc(SCc2cnc(Cl)s2)cc1 | -2 | 61* | -3 | 2 | 4 | 0
O=C(NCc1cccs1)c1cccnc1C(=O)O | 3 | 4 | -2 | 21 | 59* | 0
COC(=O)C1=C(C)NC2=C(C(=O)CCC2)C1c1ccsc1 (centres undefined) | x | -17 | x | 19 | -27 | x
CCN(CC)c1ccc(NC(=O)c2cccnc2)c(C)c1 | 2 | 14 | 4 | 4 | 1 | 0
Cc1ccc(N2CCN(S(=O)(=O)c3ccc4oc(=O)ccc4c3)CC2)cc1Cl | -8 | 0 | 18 | -5 | -5 | 0
O=C1c2ccccc2C(=O)N1OS(=O)(=O)c1ccccc1 | 44* | 8 | x | 37 | 16 | 0
CCN(CC(=O)NCc1ccco1)S(=O)(=O)c1ccc(OC)cc1 | -4 | 17 | 12 | x | 4 | 0
COC(=O)C1=C(C)NC2=C(C(=O)CCC2)C1c1ccc(-c2ccsc2C(=O)OC)o1 (centres undefined) | 32* | -3 | 7 | 1 | 3 | 0
COc1ccc(CCNC(=S)Nc2ccc(S(=O)(=O)Nc3ncccn3)cc2)cc1OC | 2 | -3 | 15 | 8 | -2 | 0
COCCNC(=O)c1onc(CSc2ccccn2)c1C(=O)NCCOC | 5 | -7 | 13 | x | -2 | 0
O=C(CSc1nnc(SCc2cccc3ccccc23)s1)c1ccc2c(c1)OCO2 | 38* | x | 29 | 25 | -3 | 0
O=C(c1ccc(C(F)(F)F)cc1)C1CCCN(C(=O)CCc2cnccn2)C1 (centres undefined) | -3 | -3 | 11 | 38* | 7 | 0
COc1cccc(Cn2nnc(C(=O)Nc3cc(Cl)ccc3OC)c2N)c1 | 5 | 26 | 4 | 40* | -2 | 0
CCOc1ccc(S(=O)(=O)NCc2ccccn2)cc1 | 5 | -11 | -1 | 42* | 1 | 0
